# An excerpt weighted towards active compounds, which were near 14% of everything screened.
# HCMV antiviral: human cytomegalovirus inhibition; HFF cells, HCMV-luciferase reporter, 72 h; stronger effect = lower value; activity change, negative = inhibition, % at 57.5 µM; 410,000 tested, 4.5% active; AID 1259415; in the data active means activity change below about -60%; inconclusive means no clear call, values can overlap the other calls; inactive means above about -39%
#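 Cell-based, HFFs, 1000 cells/well, 16 h 37C; cpds in DMSO + HCMV-luc, MOI 1 PFU/cell; 72 h 37C; OneGlo luminescence after 5 min RT; norm. to buffer vs Salinomycin 10uM.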
# Pf growth 96h: P. falciparum growth inhibition at 96 hours; 320,000 tested, 6.9% active; AID 504834; P. falciparum luciferase reporter growth, 96 h; Potency, µM (highest dose often 28.7 µM), inactives show at the highest dose activity change, negative = inhibition, hits mostly inhibitors; further: potency means the concentration at half of the fitted maximal effect
#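 Two-generation exposure (96 h) targets delayed-death phenotype. Reporter parasites carrying integrated firefly luciferase, in red cells at 2% hematocrit and 0.05% parasitemia final, kept at 37 C, 5% CO2; luminescence loss indicates inhibition.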
# HCV inh: HCV inhibition; AID 651820; 340,000 tested, 3.4% active; Huh7.5.1 HCVcc-Cre infection, luciferase reporter, 44 h; Potency, µM (highest dose often 41.8 µM), without a hit: at the top dose activity change, negative = inhibition, most hits filed as inhibitors; further: potency means the concentration at half of the fitted maximal effect
#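 Reporter virus HCVcc-Cre (~0.5 moi) infects cells exposed to compound; seeding density 1,000 cells/well with 4 h settling beforehand. Luminescence, 15 sec read, taken 44 h post-infection following a 15 min RT substrate incubation.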
# LASV entry inh: inhibitors of Lassa virus binding or cell entry; Lassa virus pseudotype entry inhibition, cell reporter; Potency, µM (series often up to 37.9 µM), for inactives: top-dose activity change, negative = inhibition, most hits filed as inhibitors; 300,000 tested, 1.2% active; AID 540256; calls by dose curve; tested in HEK293 cells; further: potency means the concentration at half of the fitted maximal effect; nearly all actives have a fitted effect of over 50% in size
# MARV entry inh: Marburg virus entry inhibition. Marburg virus pseudotyped entry inhibition, cell reporter. 300,000 tested, 1.8% active. AID 540276. Potency, µM (series often up to 37.8 µM), for inactives: at the highest dose activity change, negative = inhibition, hits mostly inhibitors; calls by dose curve; tested in HEK293 cells; further: potency means the concentration at half of the fitted maximal effect
# Pf growth 48h: inhibits P. falciparum growth in the first generation, 48 h; Potency, µM (top dose mostly 28.7 µM), for inactives: top-dose activity change, negative = inhibition, usual class: inhibitors; P. falciparum luciferase growth in erythrocytes, 48 h; 310,000 tested, 5.9% active; further: potency means the concentration at half of the fitted maximal effect
#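 A one-generation exposure of luciferase-tagged malaria parasites in RPMI 1640/Albumax erythrocyte culture, 37 C and 5% CO2. Inhibition is inferred from decreased luminescence after adding detection reagent.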
# The depositor's hits bear a star; ? = inconclusive; · = no result given; [ ] = remark or other dose. Unless noted, the call rests on the fitted dose curve; in most records, active means well fitted inhibition curve with a large enough effect; inconclusive means small, poorly fitted or top-dose-only effect, or another doubt; inactive means no such curve, though single readings can be large or run the other way. On the % scale 0 is the no-effect control and ±100 the full control effect.
SMILES,HCMV antiviral,Pf growth 96h,HCV inh,LASV entry inh,MARV entry inh,Pf growth 48h
Cc1ccc(Cn2cnc3ccccc32)cc1C,-63.2*,?,?,-1.4%,-12.6%,-21.5%
COc1ccc(S(=O)(=O)Nc2cccc3c2O[C@H](CN(C)S(=O)(=O)c2cccs2)[C@@H](C)CN([C@H](C)CO)C3=O)cc1,-16.6,·,-24.4%,·,·,·
O=c1[nH]c(C2CCN(S(=O)(=O)/C=C/c3ccccc3)CC2)nc2c1nnn2Cc1ccccc1,?,-69.3%,2.4%,?,-29.8%[46.1 µM],4.65µM*
O=C(OCC(=O)N1CCN(c2ccccc2)CC1)c1ccc2ncsc2c1,40.4,11.7µM*,10.9%,-0.2%,-0.9%[46.1 µM],·
CC(=O)N[C@@H](C)c1nc2ccccc2n1CCCN1CCN(c2nc(-c3ccc(C)cc3)cs2)CC1,-67.5*,?,3.55µM*,·,·,?
CCCCn1c(SCC(=O)N2c3ccccc3Sc3ccccc32)nc2c1c(=O)n(C)c(=O)n2C,2.7,·,?,?,11.2µM*,1.65µM*
N#Cc1cccc(NC(=O)c2nc(-c3ccccc3)n(-c3ccccc3)n2)c1,-28.8,·,?,?,?,?
COc1ccccc1CNC(=O)COC(=O)Cc1c(Cl)cccc1Cl,-32.3,-7.8%,-7.3%,·,·,4.8%
COc1ccccc1NS(=O)(=O)c1cccc(NS(=O)(=O)c2cc(C(=O)O)ccc2OC)c1,-101.8*,·,6.0%,13.8%,-10.8%,·
CCCOc1ccc(Oc2nc(NCC(C)C)nc(N3CCOCC3)n2)nn1,141.6,·,·,7.5%[46.1 µM],-0.5%[46.1 µM],·
CCC(C)Sc1ccc([C@H]2N[C@@](CC(C)C)(C(=O)OC)[C@H]3C(=O)N(CC)C(=O)[C@@H]23)cc1 (stereo partly drawn),-10.3,?,-13.5%,·,·,9.28µM*
C[C@H](O)[C@@H]1CN2CCc3c([nH]c4ccc(-c5ccc6c(c5)OCO6)cc34)[C@@H]2C[C@@H]1N(C)C(=O)NC1CCCCC1,-86.2*,·,·,·,·,·
CC(C)c1nnc(NC(=O)CCC(=O)N2CCC(Cc3ccccc3)CC2)s1,-22.0,?,-9.0%,-17.6%[46.1 µM],0.9%[46.1 µM],-3.2%
Cc1cc(O)ccc1-c1ccc2nncn2c1,72.3,·,·,·,·,·
Cc1cccc(C(=O)Nc2cccc(C(=O)N/N=C/c3ccncc3)c2)c1,50.9,?,?,-13.3%,-0.4%,-23.2%
COC(=O)c1ccc(C(=O)OC)c(NC(=O)CN(C)Cc2ccc(Cl)c(Cl)c2)c1,6.6,?,5.3%,-0.1%,-29.6%,10.4µM*
O=C(NCc1ccco1)C1CCN(S(=O)(=O)c2ccccc2C(F)(F)F)CC1,-3.4,?,9.3%,·,·,10.4µM*
CCCCCC(=O)N1C[C@@H](n2cc(-c3ccc(F)cc3)nn2)[C@H](O)C[C@@H]1c1ccc(Cl)cc1,14.4,·,·,·,·,·
COC(=O)c1sc2cccc(F)c2c1S(=O)(=O)Nc1cc(C)c(Cl)cc1OC,9.6,·,·,?,·,·
O=C(Nc1cccc(Br)c1)N1CCC(CN2CCCCCC2)CC1,-8.6,·,·,?,·,·
CC(C)CCOc1ccc(Cn2c(=O)sc3ccccc32)cc1,4.1,·,·,-3.8%[46.1 µM],7.2%[46.1 µM],·
Cc1ccccc1-c1nn(-c2ccc(F)cc2F)cc1CNCCCN(C)C,?,?,3.16µM*,?,3.55µM*,2.62µM*
CCc1cccc(NC(=O)Cc2ccc(OC)c(OC)c2)c1,-81.7*,0.3%,?,?,?,-9.3%
CCOC(=O)Cc1csc(NC(=O)C(NC(=O)C2CCCCC2)C(C)C)n1 (stereo not drawn),-25.1,?,-18.9%,15.6%[46.1 µM],12.4%[46.1 µM],-7.3%
COc1cc2nc(SCc3ccc(Cl)cc3Cl)n(Cc3cccs3)c(=N)c2cc1OC,?,13.1µM*,?,9.1%,-25.9%,?
SMILES,HCMV antiviral,Pf growth 96h,HCV inh,LASV entry inh,MARV entry inh,Pf growth 48h
NC(=O)CSc1nc2scc(-c3ccc(Cl)cc3)c2c(=O)n1Cc1ccccc1,?,8.28µM*,2.0%,-13.7%[46.1 µM],-16.6%[46.1 µM],11.7µM*
Cc1cc2c(s1)c1c(C)nn(Cc3ccccc3F)c(=O)c1n2C,·,7.5%,·,·,·,?
Cc1ccc(C(C)C)c(OCC(=O)Nc2ccc(-c3nc4ncccc4o3)cc2C)c1,2.8,·,·,2.7%[46.1 µM],-8.5%[46.1 µM],·
CCc1ccc2occ(CC(=O)Nc3ccc(C)c(C)c3)c2c1,-26.7,·,·,?,?,·
CC(=O)Nc1nonc1-c1nnc(SCC(=O)Nc2ccc(C)cc2C)n1C,-11.4,·,·,14.1%[46.1 µM],?,·
O=C(NC1CC1)C1CCN(C2CCN(C(=O)Cc3ccc4c(c3)OCO4)CC2)CC1,29.9,11.7µM*,5.4%,3.5%[46.1 µM],-35.9%[46.1 µM],0.8%
CCSc1ncc(Cl)c(C(=O)Nc2sc(C(C)=O)c(C)c2C(=O)OC)n1,13.8,·,·,-0.4%[46.1 µM],-1.4%[46.1 µM],·
COc1ccc(NC(=O)CN(c2ccccc2F)S(=O)(=O)c2ccc(C)cc2)c(OC)c1,-30.7,0.7%,11.2µM*,·,·,?
Cc1c(C(=O)N2CCCCC2CCN2CCCC2=O)oc2c(F)cccc12 (stereo not drawn),-63.3*,0.0%,20.2%,2.1%,-1.2%,3.4%
CCN(Cc1nc2cc(Cl)ccc2c(=O)[nH]1)C(=O)COc1ccccc1Cc1ccccc1,67.2,?,-23.7%,·,·,?
O=[N+]([O-])c1ccc2c(OCc3nnc(-c4ccccc4Br)o3)ncnc2c1,-29.6,9.28µM*,-7.2%,8.8%[46.1 µM],-15.5%[46.1 µM],?
Cc1ccccc1CC1(CO)CCCN(C(=O)c2ccc(F)cc2)C1 (stereo not drawn),33.6,?,2.6%,-21.8%[46.1 µM],-3.8%[46.1 µM],-11.6%
CC(=O)Nc1ccc(/C(C)=N/NC(=O)C2CC2c2ccccc2)cc1 (stereo not drawn),-11.3,-20.0%,-20.5%,0.0184µM*,3.4%,-14.8%
COc1ccccc1C(=O)N1c2ccccc2C(C)(c2ccc(Cl)cc2)CC1(C)C (stereo not drawn),-71.8*,·,·,?,·,·
CCOc1cc(CNC(=O)c2ccc3nc(CCc4ccccc4)oc3c2)ccc1OC,-1.0,·,·,?,·,·
CCOc1ccc2ncc(S(=O)(=O)c3ccc(C)cc3)c(N3CCC4(CC3)OCCO4)c2c1,-89.8*,7.38µM*,?,?,?,11.7µM*

# Screens deposited in PubChem BioAssay by National Center for Advancing Translational Sciences (NCATS).
